Source: PubChem (National Center for Advancing Translational Sciences (NCATS))
RORgamma inh: ROR gamma (mouse) transcription inhibition. P51450. Drosophila S2 Gal4-RORgamma UAS-luciferase reporter, 20 h. Potency, µM (doses to about 53.6 µM), inactives show top-dose activity change, negative = inhibition, most hits filed as inhibitors. actives 5.4% (n = 310,000); also: potency is read from the fitted curve at half-maximal effect; nearly all actives have a fitted effect of over 60% in size
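Compounds are pin-transferred onto Drosophila Schneider cells expressing a copper-inducible Gal4–ROR gamma transactivation domain fusion. After 1 hr, copper sulfate is added to 700 uM final; luciferase is read 20 hr later.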
TrxR1 substrate: is turned over as a substrate by rat TrxR1. actives 0.01% (n = 390,000). Potency, µM (titrated, usually from 114 µM), for the others: at the highest dose activity change, negative = substrate turnover. AID 588456. purified TrxR1 substrate turnover, NADPH consumption readout; also: potency is read from the fitted curve at half-maximal effect; nearly all actives have a fitted effect of over 50% in size
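Rat TrxR1, dispensed at 90 nM, was prereduced with 400 uM NADPH (final) for 5 min at ~22 deg C, then incubated with compound 15 min before 400 uM selenite. A first-read NADPH fluorescence drop versus no-compound background flagged substrates.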
Gal4-VP16 FLuc: Gal4-VP16 reporter inhibition counter-screen; Drosophila S2 Gal4-VP16 UAS-luciferase, luminescence, 20 h; Potency, µM (top dose mostly 53.6 µM), inactives show at the highest dose activity, negative = inhibition, most hits filed as inhibitors; actives 3.5% (n = 310,000);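 also: Gal4-VP16 expression switched on by copper sulfate through the metallothionein promoter; potency is read from the fitted curve at half-maximal effect; nearly all actives have a fitted effect of over 50% in size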
TrxR1 inh: blocks rat thioredoxin reductase 1; recombinant rTrxR1, NADPH fluorescence consumption, selenite substrate; Potency, µM (highest dose often 114 µM), for inactives: top-dose activity change, negative = inhibition, hits mostly inhibitors; actives 1% (n = 390,000); also: potency is read from the fitted curve at half-maximal effect; nearly all actives have a fitted effect of over 65% in size
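Rat TrxR1 (90 nM in the dispensed reagent) was pre-reduced with 400 uM NADPH for 5 min at room temperature, then incubated with compound for 15 min. After 400 uM selenite was added, NADPH fluorescence (Ex 340/Em 450 nm) was followed for 8 min.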
FBPA coupling cs: counter-screen for Giardia aldolase inhibitors: coupling enzyme system | activity change, negative = inhibition, % at 58.2 µM, hits read low | actives 0.67% (n = 290,000) | coupling enzyme system counterscreen, AmpLite Red fluorescence; in the data active = activity change below about -30%
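Activity here indicates interference with the coupling reaction, not aldolase inhibition. Compounds at 57.5 uM final met coupling enzymes for 10 min at RT; substrate and AmpLite Red detection followed, with a 525/598 nm fluorescence read after 20 min.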
GALK inhibitor: blocks human galactokinase activity; Purified GALK, Kinase-Glo residual ATP luminescence; Potency, µM (titrated, usually from 57.5 µM), for inactives: top-dose activity change, negative = inhibition, hits mostly inhibitors; actives 0.007% (n = 270,000); also: potency is read from the fitted curve at half-maximal effect
Target sequence (P51570 whole entry, looked up): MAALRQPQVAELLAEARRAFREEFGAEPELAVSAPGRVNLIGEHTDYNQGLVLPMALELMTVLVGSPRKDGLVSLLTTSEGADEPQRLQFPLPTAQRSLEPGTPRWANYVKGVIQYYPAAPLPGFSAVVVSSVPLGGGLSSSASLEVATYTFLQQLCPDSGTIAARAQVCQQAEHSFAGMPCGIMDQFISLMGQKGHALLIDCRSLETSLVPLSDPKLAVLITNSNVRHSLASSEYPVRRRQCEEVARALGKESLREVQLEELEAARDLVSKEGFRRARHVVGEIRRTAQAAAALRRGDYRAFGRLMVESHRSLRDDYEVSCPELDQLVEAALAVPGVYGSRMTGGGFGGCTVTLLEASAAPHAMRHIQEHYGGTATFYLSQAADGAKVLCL
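Kinase-Glo Plus luminescence measured ATP left after a 1 h room-temperature reaction. The reaction used 5 nM GALK, 100 uM galactose and 35 uM ATP at pH 8.0 (20 mM HEPES, 5 mM MgCl2, 60 mM NaCl, 1 mM DTT, 0.01% BSA).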
* = called active by the depositor; ? = inconclusive; . = no result shown; [ ] = dose if it differs, or a comment. An excerpt weighted towards active compounds, which were near 5.9% of everything screened. Unless noted, calls follow the shape of the dose curve; as a rule, active = well fitted curve in the direction sought with a large enough effect; inconclusive = small, poorly fitted or top-dose-only effect, or another doubt; inactive = no such curve, though single readings can be large; an effect the other way counts as inactive or inconclusive. % is scaled to controls: 0 for no effect and ±100 for the full control effect.

SMILES	RORgamma inh	TrxR1 substrate	Gal4-VP16 FLuc	TrxR1 inh	FBPA coupling cs	GALK inhibitor
O=S1(=O)N=C(Nc2nncs2)c2ccccc21	?	-10%	10µM*	-1%	8	-2%
Cc1ccc(-c2nc3cnccn3c2Nc2c(C)cccc2C)o1	11µM*	11%	-11%	14µM*	3	2%
O=C(CC(=O)c1cc(Cl)ccc1O)c1ccccc1	?	4%	11µM*	-5%	-2	2%
COc1ccc(CCN(C)C(=O)c2ccc(S(=O)(=O)Nc3ccccc3C)cc2)cc1OC	-6%	-11%	6%	-5%	.	-3%
O=C(/C(=C/c1ccc(Cl)cc1)c1nc2ccccc2[nH]1)c1ccccc1	4.5µM*	-1%[57.1 µM]	10µM*	2%[57.1 µM]	2	-6%
CCCCC(=O)Nc1cccc(-c2cn3ccsc3n2)c1	-13%	0%	-13%	15%	0	-1%
COc1ccc(C=C2C(=O)c3ccccc3C2=O)cc1O	?	-2%[57.1 µM]	?	-21%[57.1 µM]	2	6%
O=C(Nc1cccc(S(=O)(=O)N2CCOCC2)c1)c1ccccc1[N+](=O)[O-]	.	4%	.	22%	.	.
CCCOc1ccc(/C=N/Nc2ccccc2[N+](=O)[O-])c(O)c1	7.1µM*	-10%	?	-12%	1	6%
OCc1ccc(O)c2ncccc12	13µM*	-4%	18µM*	?	-4	2%
O=C(O)CCc1c2ccc(=O)c(O)c-2oc2c(O)c(O)ccc12	.	-5%	.	56µM*	.	.
CN1C(=O)/C(=C/c2ccccc2OCc2ccccc2)NC1=S	7.1µM*	-5%	?	1%	-2	.
Cc1cc(-n2nc(C)cc2C)nc(NS(=O)(=O)c2ccccc2Cl)n1	-36%	1%	17%	-2%	-12	0%
CCCCc1ccc(NC(=S)NN2CCOCC2)cc1	-8%	6%	-26%	11%	3	-6%
CC1CCN(C2=C(NS(=O)(=O)c3ccccc3)C(=O)c3ccccc3C2=O)CC1	-3%	-6%	5%	-5%	-30	6%
Cc1ccc(C)n1-c1sccc1C(=O)O	-2%	-7%	-8%	50µM*	0	-3%
COc1ccc(-c2cc(NCCc3ccncc3)n3ncnc3n2)cc1	4%	21%	?	13%	-2	-2%
Cc1ccc(S(=O)(=O)NCCC(=O)Nc2ccc(Cl)c(Cl)c2)cc1C	?	-4%	11µM*	30%	-5	0%
N#CC1=C(c2ccccc2)/C(=C/c2ccccc2)OC1=O	3.5µM*	5%	2.2µM*	?	0	-8%
O=C(NCC1CCCO1)c1ccccc1NC(=O)c1cccc2ccccc12 (configuration not stated)	19%	-5%	10%	-1%	0	3%
CCOc1ccc(NC(=S)Nc2ccc(Br)cc2Cl)cc1	14µM*	-5%[57.1 µM]	?	-39%	-1	1%
COc1ccc(OCC(=O)N/N=C2\CCCCc3ccccc32)cc1	5%	-3%	-10%	11%[57.1 µM]	-2	2%
COc1ccc(N/C=C2\CCc3ccccc3C2=O)cc1	8.9µM*	-1%	?	4%	-39*	1%
CCOc1ccc(C(Nc2cccnc2)c2cc(Cl)c3cccnc3c2O)cc1 (configuration not stated)	5.6µM*	9%[11.4 µM]	?	2.8µM*	-25	8%
C/C(=N\NC(=O)C(C)n1nc(C)c([N+](=O)[O-])c1C)c1ccccc1O (configuration not stated)	0.14µM*	-12%	0.18µM*	-2%	-7	1%
SMILES	RORgamma inh	TrxR1 substrate	Gal4-VP16 FLuc	TrxR1 inh	FBPA coupling cs	GALK inhibitor
C=CCNC(=S)NNC(=O)c1ccccc1	?	-5%	?	-1%	5	0%
Cc1cccc(-n2c(C)nc3c(cnn3-c3ccc(F)cc3)c2=O)c1	-39%	-5%	7.1µM*	0%	3	-1%
CCCC(=O)Nc1ccc(NC(=O)c2cccc(OC)c2)cn1	?	4%[57.1 µM]	20%	-6%	0	0%
O=C1C=CC(=O)C(C2=C3C(=O)N(CCc4ccccc4)CC(=O)N3CCC2)=C1	?	0%	7.9µM*	3.2µM*	-55*	2%
COc1ccccc1C(=O)NCCC(=O)NCC1COc2ccccc2O1 (configuration not stated)	.	-5%	.	?	.	.
CC(C)Nc1ncnc2c1cnn2-c1ccc(Cl)cc1	?	-1%	?	-9%	-5	2%
O=C(CC1C(=O)NCCN1Cc1ccc(F)c(F)c1)NCCn1cccn1 (configuration not stated)	18%	-2%[57.1 µM]	-9%	-10%[57.1 µM]	-3	4%
COc1ccccc1NC(=S)NCc1ccccc1Cl	8.9µM*	-9%	7.1µM*	17%[57.1 µM]	2	4%
Cc1ccc(-c2nnn(CC(=O)NCCc3ccc4c(c3)OCO4)n2)o1	21%	-8%	-8%	-5%	0	0%
COc1ccccc1NC(=S)NC(=O)c1ccc(Cn2cc(Br)cn2)cc1	7.9µM*	8%[57.1 µM]	?	-16%[57.1 µM]	0	2%
O=S(=O)(/N=S1/CC=CCN1S(=O)(=O)c1ccccc1)c1ccccc1 (configuration not stated)	11µM*	-10%	?	24%	7	0%
CN(C)c1ccc(CNS(=O)(=O)c2csc(C(N)=O)c2)cc1	38%	-11%	-28%	-9%	.	6%
OCCN(Cc1ccccc1)C(=S)Nc1ccc(F)cc1	-24%	2%	5%	8%	0	3%
CC1CN(C(=O)CSc2nnc(-c3ccncc3)n2-c2ccccc2)CC(C)O1 (configuration not stated)	-1%	17%	-14%	18%	-1	-1%
Cc1ccc(NC(=O)CSC2=Nc3ccccc3C3=NC(Cc4ccccc4)C(=O)N23)cc1C (configuration not stated)	.	-3%[57.1 µM]	.	5%[57.1 µM]	.	.
Cc1ccc(S(=O)(=O)NCc2ccccn2)cc1C	-43%	-6%	-5%	13%	1	-2%
COc1cc(/C=C2\N=C3CCCCCN3C2=O)ccc1O	13%	?	3%	50µM*	1	-1%
Cc1ccc(C(=O)Sc2cccccc2=O)cc1	1.8µM*	3%[57.1 µM]	2.2µM*	0.63µM*	0	.
